High-throughput results from PubChem BioAssay.
IP6K1 inhibitor: inhibitors of human IP6K1. Q92551. IP6K1 kinase, ADP-Glo luminescence, 2 h; active compounds read low. activity change, % (series mostly up to about 58 µM). hit rate 0.81% among 140,000; in the data active = activity change below about -25%
Target sequence (Q92551 whole entry, looked up): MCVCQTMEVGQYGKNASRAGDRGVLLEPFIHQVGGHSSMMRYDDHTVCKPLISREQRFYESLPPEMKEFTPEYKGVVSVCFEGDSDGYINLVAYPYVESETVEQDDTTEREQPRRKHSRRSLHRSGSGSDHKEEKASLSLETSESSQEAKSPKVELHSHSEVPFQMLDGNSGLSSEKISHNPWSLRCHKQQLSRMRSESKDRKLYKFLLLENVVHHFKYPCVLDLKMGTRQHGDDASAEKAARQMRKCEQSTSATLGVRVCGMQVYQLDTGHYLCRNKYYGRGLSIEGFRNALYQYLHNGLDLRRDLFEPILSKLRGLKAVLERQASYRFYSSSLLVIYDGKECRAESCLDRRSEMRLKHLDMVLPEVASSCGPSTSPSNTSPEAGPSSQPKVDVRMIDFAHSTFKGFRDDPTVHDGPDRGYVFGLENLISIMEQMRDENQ
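ADP-Glo luminescence measures ADP made by human IP6K1 during a 2 h RT reaction with ATP/IP6 (mix at 1.3 mM/130 uM); top library doses 57.5 and 19.1 uM final.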
SNCA expr inh: reduces expression of the alpha-synuclein gene | HEK-293 SNCA-luciferase knock-in, luminescence, 24 h | Potency, µM (highest dose often 57.2 µM), most hits filed as inhibitors | hit rate 0.17% among 140,000; note: nearly all actives have a fitted effect of over 45% in size
KDM5B inh: KDM5B demethylase inhibition; hit rate 2.6% among 220,000; AID 1347165; Q9UGL1; Potency, µM (doses to about 57.7 µM), actives largely listed as inhibitors; KDM5B demethylase, FDH-coupled NADH fluorescence (FDH is formaldehyde dehydrogenase); note: nearly all actives have a fitted effect of over 70% in size
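Here, H3K4me3 peptide (12.5 µM in substrate mix) is demethylated by KDM5BΔAP, 200 nM final, after 10 min compound exposure. Formaldehyde product is coupled through FDH (0.25 U/mL in mix) to NADH fluorescence; 30-min ΔRFU feeds dose-response curves.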
SNCA viab count: reduces viability of HEK-293 SNCA reporter cells; HEK-293-SNCA-luc viability, GF-AFC fluorescence, 24 h; Potency, µM (highest dose often 57.1 µM), hits mostly cytotoxic; hit rate 0.12% among 150,000; AID 1671193; note: nearly all actives have a fitted effect of over 30% in size
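HEK-293-SNCA-luc cells (1500/well) plated 24 h, then exposed 24 h to a dilution series; GF-AFC added 30 min at 37C, fluorescence 405/540 nm; normalised to medium-only and DMSO wells, Hill fit.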
IP6K1 conf: human IP6K1 inhibition, confirmatory; shares compounds with IP6K1 inhibitor; recombinant IP6K1 kinase, ADP-Glo luminescence, 2 h; Potency, µM (series often up to 49 µM), usual class: inhibitors; hit rate 13% among 1,200; AID 1645852; note: nearly all actives have a fitted effect of over 65% in size
A number is an active result; – = inactive; ? = inconclusive; · = no result shown. Sampled rows, rich in hits. Any-hit rate of the full collection: about 2.8%. Unless noted, calls come from the whole dose curve; as a rule, active = well fitted curve in the direction sought with a large enough effect; inconclusive = small, poorly fitted or top-dose-only effect, or another doubt; inactive = no such curve, though single readings can be large; an effect the other way counts as inactive or inconclusive.

SMILES | IP6K1 inhibitor | SNCA expr inh | KDM5B inh | SNCA viab count | IP6K1 conf
COc1cc2c(cc1Oc1ccccc1)NC(=O)C21CCN(Cc2ccccc2)CC1 | – | ? | – | – | ·
CC[C@H]1C[C@H]2[C@@H]3CCC4=CC(=O)CC[C@@H]4[C@H]3CC[C@]2(C)[C@H]1O | – | – | · | – | ·
O=C(NC1CCCCC1)N1C[C@@H]2C[C@H](C1)c1c(/C=C/c3ccc(Cl)cc3)ccc(=O)n1C2 | – | – | – | – | ·
COc1ccc(-c2cc3c(cn2)CN(C)CCN3)cc1OC | – | – | 35µM | – | ·
COc1cc2c(cc1OCC1CC1)NC(=O)C21CCN(C(=O)c2cccnc2)CC1 | -25 | – | – | – | –
O=C1OC(c2ccc(O)c(S(=O)(=O)O)c2)(c2ccc(O)c(S(=O)(=O)O)c2)c2c(Br)c(Br)c(Br)c(Br)c21 | -65 | – | · | – | 21µM
COc1ccc(-c2cc([C@H]3CN4CC[C@H]3C[C@@H]4CNCc3ccccn3)n(C)n2)cc1 | – | – | – | – | ·
Cc1ccc([N+](=O)[O-])[c]2c1[O][Hg]2 | -83 | ? | · | ? | 1µM
CCCn1c(C)cnc1CCNC(=O)c1nn(C)c2ccccc12 | – | – | 25µM | – | ·
CC(C)CCN1CCC2(CC1)C(=O)Nc1ccccc12 | – | – | – | – | ·
O=C1c2ccccc2C(=O)C1C(=O)C(c1ccccc1)c1ccccc1 | -28 | – | · | – | ?
Cc1nnc2n1CCC(NC(=O)c1nn(C)c3ccccc13)CC2 (stereo not drawn) | – | – | ? | – | ·
COc1cc2c(cc1Oc1ccccc1)NC(=O)C21CCN(c2nc(C)cnc2C)CC1 | -32 | ? | 32µM | ? | ?
CN1CCN(C(=O)Cc2c[nH]c3ncc(-c4ccc5c(c4)OCO5)cc23)CC1 | -27 | – | ? | – | ?
Cc1[nH]nc2c1C(c1ccccc1)SCC(=O)N2 (stereo not drawn) | · | · | – | · | ·
Cc1ncc2c(n1)C[C@@H]1CC[C@H]2N1C(=O)CC1CCCC1 | – | – | – | – | ·
CCOC(=O)[C@H]1CN(C(=O)c2ccc(F)cc2)[C@]2(C)C(=O)N(CCOC)c3ccccc3[C@H]12 | – | – | · | – | ·
CN(C(=O)C(c1ccccc1)c1ccccc1)[C@H](CN1CC[C@H](O)C1)c1ccccc1 | – | · | · | – | ·
CC1CCN(C[C@H]2CN3CC[C@H]2C[C@@H]3CNC(=O)Nc2ccsc2)CC1 | – | – | – | – | ·
COc1cccc(Nc2cc3c(cn2)CN(C)CCN3)c1 | – | – | ? | – | ·
O=C(C1CCCCC1)N1C[C@@H]2C[C@H](C1)c1c(/C=C/c3ccc(Cl)cc3)ccc(=O)n1C2 | – | – | 25µM | – | ·
COc1cc2c(cc1OCC1CC1)NC(=O)C21CCN(c2nc(C)cc(C)n2)CC1 | -25 | ? | – | – | –
OC1C2(c3ccccc3)CN3CN(C2)CC1(c1ccccc1)C3 (stereo not drawn) | · | · | – | · | ·
COc1ccc([C@@H]2CN(C(=O)Nc3ccc(C)cc3)[C@@H]3C4CCN(CC4)[C@@H]32)cc1 | – | – | – | – | ·
CC[C@]1(O)CC[C@H]2[C@@H]3CCC4=CCCC[C@@H]4[C@H]3CC[C@@]21C | -28 | – | · | – | ?
SMILES | IP6K1 inhibitor | SNCA expr inh | KDM5B inh | SNCA viab count | IP6K1 conf
N[C@@H](Cc1ccc(Oc2cc(I)c(O)c(I)c2)c(I)c1)C(=O)O | -54 | – | · | – | ?
CC(C)N1C[C@@H]2OCC(=O)N(CC3CC3)[C@@H]2C1 | – | – | – | – | ·
c1ccc2c(c1)OCC(C1=NCCN1)O2 (stereo not drawn) | -44 | – | · | ? | –
CC(=O)O[C@H]1C(=O)[C@]2(C)C(O)C[C@H]3OC[C@@]3(OC(C)=O)[C@H]2[C@H](OC(=O)c2ccccc2)[C@]2(O)C[C@H](O)C(C)=C1C2(C)C (stereo partly drawn) | – | · | · | – | ·
COc1ccc2c(c[n+](C)c3c4cc5c(cc4ccc23)OCO5)c1OC | · | ? | · | ? | ?
COc1cc2c(cc1Oc1ccccc1)NC(=O)C21CCN(C(=O)c2cccnc2)CC1 | – | ? | – | – | ·
COc1ccc([C@@H]2CN(C(=O)Cc3nonc3C)[C@@H]3C4CCN(CC4)[C@@H]32)cc1 | -38 | – | – | – | –
Cc1cccc(OCC(=O)N2CCN(Cc3cc(=O)n4nc(-c5ccccc5Cl)sc4n3)CC2)c1 | -30 | – | – | – | –
